Data: PubChem BioAssay AID1159580 (chemical genetic matrix, 2015)
In all, about 5,500 compounds went through this assay and about 2,000 (36%) were called active. Not shown: some 18% with an inconclusive outcome. Rule as the data show it: active = normalized growth mostly below about 0.91 (no sharp cut-off); inconclusive = no clear call, values can overlap the other calls; inactive = mostly above about 0.92. Some of the results follow.

Assay: chemical genetic growth profiling, strain panel (AID 1159580);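 also: tested at 20 µM; growth read once vehicle control cultures reached saturation at 30 °C; 1 = growth at the plate median or of vehicle wells; lower values mean less growth of the strain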
Conditions: S. cerevisiae deletion strains, growth OD
[1] = locus YAL013W, strain DEP1, hits give low values
[2] = locus YJR075W, strain HOC1, hits give low values
[3] = locus YMR307W, strain GAS1, hits give low values
[4] = locus YNL153C, strain GIM3, hits give low values
[5] = locus YNL322C, strain KRE1, hits give low values
[6] = locus YAL040C, strain CLN3, hits give low values
[7] = locus YCL061C, strain MRC1 (second series), hits give low values
[8] = locus YDR150W, strain NUM1, hits give low values
[9] = locus YDR363W, strain ESC2, hits give low values
[10] = locus YER002W, strain NOP16, hits give low values
[11] = locus YGR078C, strain PAC10, hits give low values
[12] = locus YNL175C, strain NOP13, hits give low values
[13] = locus YNL197C, strain WHI3, hits give low values
[14] = locus YNL224C, strain SQS1, hits give low values
[15] = locus YOR083W, strain WHI5 (second series), hits give low values

Measured: normalized growth

CCC1C2CC3C4N(C)c5ccccc5C45CC(C2C5OC(C)=O)N3C1OC(C)=O (configuration not stated)
inactive: [1] 1.01 | locus YBR021W, strain FUR4, hits give low values 1.01 | locus YBR229C, strain ROT2, hits give low values 1 | locus YCL029C, strain bik1, hits give low values 1.02 | locus YDL035C, strain GPR1, hits give low values 1.02 | locus YDL074C, strain BRE1, hits give low values 1.04 | locus YDL101C, strain DUN1, hits give low values 1.01 | locus YDL134C, strain PPH21, hits give low values 1.02 | locus YDL185W, strain tfp1, hits give low values 1.02 | locus YDL192W, strain arf1, hits give low values 1.01 | locus YDR101C, strain arx1, hits give low values 1.01 | locus YDR162C, strain NBP2, hits give low values 1.01 | locus YDR318W, strain mcm21, hits give low values 1.01 | locus YDR388W, hits give low values 1.03 | locus YDR502C, strain sam2, hits give low values 1.02 | locus YEL061C, strain CIN8, hits give low values 1.01 | locus YER110C, hits give low values 1.03 | locus YER155C, strain BEM2, hits give low values 1 | locus YER167W, strain BCK2, hits give low values 1.02 | locus YGL078C, strain dbp3, hits give low values 1 | locus YGL086W, strain mad1, hits give low values 0.997 | locus YGL248W, strain PDE1, hits give low values 1.01 | locus YGR135W, strain pre9, hits give low values 1.01 | locus YGR252W, strain gcn5, hits give low values 1.02 | locus YHR030C, strain SLT2, hits give low values 1.02 | locus YHR079C, strain IRE1 (second series), hits give low values 1 | locus YHR094C, strain hxt1, hits give low values 1.01 | locus YHR129C, strain ARP1, hits give low values 1.02 | locus YHR200W, strain rpn10, hits give low values 1.02 | locus YIL066C, strain RNR3, hits give low values 1.02 | locus YIL073C, strain SPO22, hits give low values 1.08 | locus YIL125W, strain kgd1, hits give low values 1.03 | locus YIR030C, strain dcg1, hits give low values 1.01 | locus YJL095W, strain BCK1, hits give low values 1.01 | locus YJL134W, strain LCB3, hits give low values 1.02 | locus YJL168C, strain set2, hits give low values 1.02 | locus YJL187C, strain SWE1 (second series), hits give low values 1.01 | locus YJR043C, strain POL32, hits give low values 1.01 | [2] 1.04 | locus YKL009W, strain mrt4, hits give low values 1.02 | locus YKL068W, hits give low values 1 | locus YKL085W, strain MDH1 (second series), hits give low values 0.995 | locus YKL085W, strain MDH1, hits give low values 0.995 | locus YKR001C, strain vps1, hits give low values 1.03 | locus YLR039C, strain RIC1, hits give low values 1.07 | locus YLR058C, strain SHM2, hits give low values 1.01 | locus YLR102C, strain apc9, hits give low values 1.03 | locus YLR262C, strain YPT6, hits give low values 1.09 | locus YLR268W, strain sec22, hits give low values 1.02 | locus YLR330W, strain CHS5, hits give low values 1.02 | locus YLR342W, strain FKS1 (second series), hits give low values 1.03 | locus YLR371W, strain rom2, hits give low values 1.01 | locus YLR418C, strain cdc73, hits give low values 1.04 | locus YML016C, strain PPZ1, hits give low values 1.01 | locus YML032C, strain rad52, hits give low values 1.02 | locus YML124C, strain tub3, hits give low values 1.01 | locus YMR078C, strain ctf18, hits give low values 0.999 | locus YMR223W, strain ubp8, hits give low values 1.01 | locus YMR263W, strain SAP30, hits give low values 1.01 | [3] 0.992 | locus YNL067W, strain RPL9B, hits give low values 1.02 | locus YNL128W, strain TEP1, hits give low values 1.01 | [4] 1 | locus YNL233W, strain BNI4, hits give low values 1.02 | locus YNL250W, strain rad50, hits give low values 1.01 | locus YNL271C, strain bni1, hits give low values 1.01 | locus YNL298W, strain CLA4, hits give low values 1.02 | locus YNL307C, strain MCK1, hits give low values 1.02 | [5] 1.01 | locus YNR052C, strain pop2, hits give low values 1.02 | locus YOL006C, strain TOP1, hits give low values 1.14 | locus YOL012C, strain htz1 0.814 | locus YOL147C, strain pex11, hits give low values 1.02 | locus YOR061W, strain CKA2, hits give low values 1.01 | locus YOR069W, strain VPS5, hits give low values 1.01 | locus YOR136W, strain idh2, hits give low values 1.02 | locus YOR144C, strain elg1, hits give low values 1.01 | locus YOR184W, strain ser1, hits give low values 1.01 | locus YOR316C, strain cot1, hits give low values 1.02 | locus YPL055C, strain LGE1, hits give low values 1.04 | locus YPR119W, strain clb2, hits give low values 1 | locus YPR141C, strain kar3, hits give low values 1.01 | locus YPR163C, strain tif3, hits give low values 1.02 | locus YPR167C, strain met16, hits give low values 1.01 | strain wtn01, hits give low values 1.04

CO[C@H]1CC=C2CCN3CCC4=C(CC(=O)OC4)[C@]23C1
inactive: [6] 0.99 | [7] 1 | [8] 1.01 | [9] 1.07 | [10] 1.01 | [11] 1.01 | [2] 1.01 | [3] 0.999 | [4] 0.981 | [12] 1.01 | [13] 1.03 | [14] 0.997 | [5] 0.998 | [15] 1.06

Nc1ccn([C@H]2CC[C@@H](CO)O2)c(=O)n1
inactive: [1] 1.01 | [6] 1.01 | [7] 0.988 | [8] 0.994 | [9] 1.01 | [10] 0.987 | [11] 0.989 | [3] 0.993 | [4] 1.04 | [12] 1 | [13] 1 | [14] 0.997 | [15] 1.01
